Of roughly 21,000 targets only a part is listed; those with the largest changes were picked by preference.
Target: XPOT_O43592_877_HIVPACFLAPLK (UniProt O43592)
Assay: probe-labelled cysteine peptide fold change vs DMSO (competition) (log2 fold change); higher = less target engagement (more negative = stronger competition)
Settings: THP-1, incubation time: 4 h
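Note: competitive chemoproteomic profiling in live THP-1 cells with an iodoacetamide desthiobiotin (IA-DTB) probe, comparing probe-labelled peptide intensities in compound-treated cells against DMSO-treated controls.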

Chain of UniProt O43592 (O43592 whole entry, looked up): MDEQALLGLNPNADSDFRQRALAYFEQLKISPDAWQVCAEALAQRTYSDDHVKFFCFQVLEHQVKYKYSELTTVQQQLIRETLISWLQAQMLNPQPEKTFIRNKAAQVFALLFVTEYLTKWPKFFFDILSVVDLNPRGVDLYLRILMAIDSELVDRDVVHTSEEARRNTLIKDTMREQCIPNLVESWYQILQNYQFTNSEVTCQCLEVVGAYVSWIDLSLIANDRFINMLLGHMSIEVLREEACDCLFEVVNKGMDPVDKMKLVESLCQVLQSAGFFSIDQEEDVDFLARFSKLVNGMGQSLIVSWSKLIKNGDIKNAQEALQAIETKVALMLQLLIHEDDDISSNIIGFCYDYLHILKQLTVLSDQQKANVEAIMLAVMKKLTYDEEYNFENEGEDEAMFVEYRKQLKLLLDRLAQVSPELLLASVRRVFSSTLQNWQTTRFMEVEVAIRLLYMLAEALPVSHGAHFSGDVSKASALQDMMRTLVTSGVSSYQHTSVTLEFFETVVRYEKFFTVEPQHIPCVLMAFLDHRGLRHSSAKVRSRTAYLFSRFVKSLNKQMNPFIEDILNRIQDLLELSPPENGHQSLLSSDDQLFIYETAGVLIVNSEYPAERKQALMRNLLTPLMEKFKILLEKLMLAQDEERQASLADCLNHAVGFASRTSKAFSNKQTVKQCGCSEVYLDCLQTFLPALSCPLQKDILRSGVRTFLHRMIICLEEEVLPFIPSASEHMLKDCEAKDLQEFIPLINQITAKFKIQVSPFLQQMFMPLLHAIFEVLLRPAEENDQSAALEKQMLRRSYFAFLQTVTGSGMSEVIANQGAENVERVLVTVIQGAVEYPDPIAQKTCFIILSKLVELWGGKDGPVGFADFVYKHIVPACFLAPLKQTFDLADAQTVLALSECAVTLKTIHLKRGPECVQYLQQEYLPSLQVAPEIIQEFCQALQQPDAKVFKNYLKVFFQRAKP

CC1Cc2ccccc2N1C(=O)C1CCCN(C(=O)CCl)C1 (mixture of isomers) [TRIM25 ligand 11 (diastereomer mixture)]
probe-labelled cysteine peptide fold change (10 µM): 0.0433 | probe-labelled cysteine peptide fold change (50 µM): 0.0734
